Test results reported in article PMC7862700, “An all-to-all approach to the identification of sequence-specific readers for epigenetic DNA modifications on cytosine”.

How the values were obtained:
Experiment in all cases: DAPPL (digital affinity profiling via proximity ligation, sequencing); 10 mM Tris-HCl pH 7.5, 50 mM NaCl, 1 mM DTT, 4% glycerol, room temperature, 30 min; GST-TFs on glutathione beads, 16-mer random dsDNA library, 0.1% formaldehyde crosslink after washing; high values mean tight binding
FLI1 = molecular target: T1, FLI1 (Homo sapiens, UniProt Q01543 1-452); conditions: protein: recombinant; tags: N-terminal GST; dsDNA, one strand shown
T1 sequence: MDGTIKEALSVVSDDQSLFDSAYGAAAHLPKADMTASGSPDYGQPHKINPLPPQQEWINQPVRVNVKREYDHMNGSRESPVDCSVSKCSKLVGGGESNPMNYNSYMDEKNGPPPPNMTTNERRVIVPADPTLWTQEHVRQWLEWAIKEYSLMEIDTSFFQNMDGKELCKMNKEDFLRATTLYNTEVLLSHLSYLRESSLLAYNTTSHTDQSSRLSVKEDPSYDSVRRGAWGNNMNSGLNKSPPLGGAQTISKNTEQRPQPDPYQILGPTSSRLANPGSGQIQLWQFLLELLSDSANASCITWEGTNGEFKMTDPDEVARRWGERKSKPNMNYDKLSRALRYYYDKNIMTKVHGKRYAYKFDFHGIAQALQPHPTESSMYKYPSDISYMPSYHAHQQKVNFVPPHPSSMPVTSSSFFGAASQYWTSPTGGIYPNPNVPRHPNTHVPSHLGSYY
Outline: (§1)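 Binding signal is defined as a hexamer's read frequency for one factor over its frequency for the tag-only sample. To obtain reads, GST-fused human transcription factors were expressed in yeast, captured on glutathione beads, barcoded with DNA and pooled with that sample. Pools met 200 nmole of a 16-mer random double-stranded DNA library in Tris/NaCl/DTT/glycerol buffer for 30 min at room temperature before washing, 0.1% formaldehyde crosslinking, proximity ligation (BsaI/T4 ligase, 1 h, 37 °C), PCR and Illumina NextSeq500 sequencing.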

ELK1 = molecular target: T2, ELK1 (Homo sapiens, UniProt P19419 1-428); conditions: protein: recombinant; tags: N-terminal GST; dsDNA, one strand shown
T2 sequence: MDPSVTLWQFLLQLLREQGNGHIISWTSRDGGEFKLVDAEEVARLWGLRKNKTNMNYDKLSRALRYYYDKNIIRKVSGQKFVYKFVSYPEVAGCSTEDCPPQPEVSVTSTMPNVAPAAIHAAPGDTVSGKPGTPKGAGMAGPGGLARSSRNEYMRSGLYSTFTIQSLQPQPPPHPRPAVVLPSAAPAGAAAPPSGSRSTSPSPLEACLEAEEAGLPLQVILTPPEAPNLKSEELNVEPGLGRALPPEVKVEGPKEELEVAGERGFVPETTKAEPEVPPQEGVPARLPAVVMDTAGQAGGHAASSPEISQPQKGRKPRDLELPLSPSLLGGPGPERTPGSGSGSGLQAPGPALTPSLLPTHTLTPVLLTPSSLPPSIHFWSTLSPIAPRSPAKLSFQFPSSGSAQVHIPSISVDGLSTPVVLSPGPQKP
Outline: as §1

GABPA = molecular target: T3, GABPA (Homo sapiens, UniProt Q06546 1-454); conditions: protein: recombinant; tags: N-terminal GST; dsDNA, one strand shown
T3 sequence: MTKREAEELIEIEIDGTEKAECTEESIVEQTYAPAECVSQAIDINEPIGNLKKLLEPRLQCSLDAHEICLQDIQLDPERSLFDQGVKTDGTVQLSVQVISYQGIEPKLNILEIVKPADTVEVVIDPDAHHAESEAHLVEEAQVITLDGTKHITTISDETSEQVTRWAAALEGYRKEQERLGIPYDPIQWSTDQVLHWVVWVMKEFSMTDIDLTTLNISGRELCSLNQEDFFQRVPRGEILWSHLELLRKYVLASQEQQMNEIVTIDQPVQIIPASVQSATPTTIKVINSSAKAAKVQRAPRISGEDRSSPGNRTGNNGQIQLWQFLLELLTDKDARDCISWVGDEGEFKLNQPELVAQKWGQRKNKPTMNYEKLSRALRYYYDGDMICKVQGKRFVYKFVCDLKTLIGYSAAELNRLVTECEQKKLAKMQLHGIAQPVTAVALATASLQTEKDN
Outline: as §1

ERG = molecular target: T4, ERG (Homo sapiens, UniProt P11308 1-479); conditions: protein: recombinant; tags: N-terminal GST; dsDNA, one strand shown
T4 sequence: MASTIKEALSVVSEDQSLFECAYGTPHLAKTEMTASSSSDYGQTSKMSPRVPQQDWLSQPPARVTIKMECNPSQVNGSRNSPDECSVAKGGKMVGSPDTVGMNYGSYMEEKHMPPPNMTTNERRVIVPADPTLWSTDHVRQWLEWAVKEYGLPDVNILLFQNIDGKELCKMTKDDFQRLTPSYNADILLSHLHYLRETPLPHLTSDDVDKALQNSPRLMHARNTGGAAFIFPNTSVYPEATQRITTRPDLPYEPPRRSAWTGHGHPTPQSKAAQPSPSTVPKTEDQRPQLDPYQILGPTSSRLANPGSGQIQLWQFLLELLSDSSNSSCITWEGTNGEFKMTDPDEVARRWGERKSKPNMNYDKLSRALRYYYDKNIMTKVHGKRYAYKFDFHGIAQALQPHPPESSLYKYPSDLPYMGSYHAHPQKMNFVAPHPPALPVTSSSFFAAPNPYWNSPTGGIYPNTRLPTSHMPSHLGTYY
Outline: as §1

ELF1 = ELF1 (Homo sapiens, UniProt P32519 1-619); conditions: protein: recombinant; tags: N-terminal GST; dsDNA, one strand shown
Chain of ELF1 (P32519 whole entry): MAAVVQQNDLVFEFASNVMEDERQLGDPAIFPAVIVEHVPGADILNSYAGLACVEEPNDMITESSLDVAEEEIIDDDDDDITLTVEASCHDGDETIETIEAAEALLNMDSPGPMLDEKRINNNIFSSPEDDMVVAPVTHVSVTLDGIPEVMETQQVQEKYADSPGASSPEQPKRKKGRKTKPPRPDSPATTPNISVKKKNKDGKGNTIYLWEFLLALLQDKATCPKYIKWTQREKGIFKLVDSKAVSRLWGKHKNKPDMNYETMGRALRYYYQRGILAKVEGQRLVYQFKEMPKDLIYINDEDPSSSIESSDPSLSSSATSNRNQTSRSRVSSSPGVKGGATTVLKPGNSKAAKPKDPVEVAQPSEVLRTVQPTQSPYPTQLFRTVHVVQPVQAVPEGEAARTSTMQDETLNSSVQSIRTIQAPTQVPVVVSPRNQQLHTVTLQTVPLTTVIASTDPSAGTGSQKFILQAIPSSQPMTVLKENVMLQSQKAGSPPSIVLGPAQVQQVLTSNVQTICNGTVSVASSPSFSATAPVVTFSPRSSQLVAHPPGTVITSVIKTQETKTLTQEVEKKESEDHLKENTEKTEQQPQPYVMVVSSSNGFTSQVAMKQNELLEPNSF
Outline: as §1

EHF = molecular target: T5, EHF (Homo sapiens, UniProt Q9NZC4 1-300); conditions: protein: recombinant; tags: N-terminal GST; dsDNA, one strand shown
T5 sequence: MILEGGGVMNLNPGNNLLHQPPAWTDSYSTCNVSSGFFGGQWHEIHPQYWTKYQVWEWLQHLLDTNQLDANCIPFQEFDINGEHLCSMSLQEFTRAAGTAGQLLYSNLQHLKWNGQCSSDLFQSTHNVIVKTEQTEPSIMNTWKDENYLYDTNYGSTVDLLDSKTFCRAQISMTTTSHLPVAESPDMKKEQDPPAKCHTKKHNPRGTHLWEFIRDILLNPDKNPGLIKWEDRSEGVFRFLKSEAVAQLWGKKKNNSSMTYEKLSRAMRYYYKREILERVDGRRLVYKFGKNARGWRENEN
Outline: as §1

SPI1 = SPI1 (Homo sapiens, UniProt P17947 1-270); conditions: protein: recombinant; tags: N-terminal GST; dsDNA, one strand shown
Outline: as §1

SPIB = SPIB (Homo sapiens, UniProt Q01892 1-262); conditions: protein: recombinant; tags: N-terminal GST; dsDNA, one strand shown
Chain of SPIB (Q01892 whole entry): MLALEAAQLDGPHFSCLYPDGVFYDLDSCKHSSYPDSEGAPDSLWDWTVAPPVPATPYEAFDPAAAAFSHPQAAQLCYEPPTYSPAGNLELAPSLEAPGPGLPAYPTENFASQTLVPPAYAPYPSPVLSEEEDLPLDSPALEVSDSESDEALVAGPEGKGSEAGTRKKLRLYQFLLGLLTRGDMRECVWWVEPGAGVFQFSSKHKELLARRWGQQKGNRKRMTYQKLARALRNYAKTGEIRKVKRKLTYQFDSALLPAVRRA
Outline: as §1

ELK3 = molecular target: T6, ELK3 (Homo sapiens, UniProt P41970 1-407); conditions: protein: recombinant; tags: N-terminal GST; dsDNA, one strand shown
T6 sequence: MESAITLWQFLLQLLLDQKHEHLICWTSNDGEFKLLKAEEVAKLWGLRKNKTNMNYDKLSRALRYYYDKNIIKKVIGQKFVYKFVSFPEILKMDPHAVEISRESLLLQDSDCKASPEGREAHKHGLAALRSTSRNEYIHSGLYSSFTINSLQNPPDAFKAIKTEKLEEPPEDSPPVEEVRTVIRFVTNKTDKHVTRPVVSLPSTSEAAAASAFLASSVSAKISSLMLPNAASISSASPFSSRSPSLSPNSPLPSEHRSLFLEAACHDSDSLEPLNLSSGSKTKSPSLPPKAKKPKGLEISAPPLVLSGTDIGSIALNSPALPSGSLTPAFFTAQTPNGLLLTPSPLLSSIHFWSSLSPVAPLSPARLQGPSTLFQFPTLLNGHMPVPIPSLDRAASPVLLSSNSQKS
Outline: as §1

FEV = molecular target: T7, FEV (Homo sapiens, UniProt Q99581 1-238); conditions: protein: recombinant; tags: N-terminal GST; dsDNA, one strand shown
T7 sequence: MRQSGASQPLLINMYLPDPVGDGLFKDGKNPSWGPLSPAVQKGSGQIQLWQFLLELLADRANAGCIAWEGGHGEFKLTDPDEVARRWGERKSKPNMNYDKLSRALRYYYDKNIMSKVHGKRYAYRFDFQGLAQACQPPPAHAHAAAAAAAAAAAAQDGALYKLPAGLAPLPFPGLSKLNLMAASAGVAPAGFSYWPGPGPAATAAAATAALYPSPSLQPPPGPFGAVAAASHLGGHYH
Outline: as §1

ETV5 = ETV5 (Homo sapiens, UniProt P41161 1-510); conditions: protein: recombinant; tags: N-terminal GST; dsDNA, one strand shown
Chain of ETV5 (P41161 whole entry): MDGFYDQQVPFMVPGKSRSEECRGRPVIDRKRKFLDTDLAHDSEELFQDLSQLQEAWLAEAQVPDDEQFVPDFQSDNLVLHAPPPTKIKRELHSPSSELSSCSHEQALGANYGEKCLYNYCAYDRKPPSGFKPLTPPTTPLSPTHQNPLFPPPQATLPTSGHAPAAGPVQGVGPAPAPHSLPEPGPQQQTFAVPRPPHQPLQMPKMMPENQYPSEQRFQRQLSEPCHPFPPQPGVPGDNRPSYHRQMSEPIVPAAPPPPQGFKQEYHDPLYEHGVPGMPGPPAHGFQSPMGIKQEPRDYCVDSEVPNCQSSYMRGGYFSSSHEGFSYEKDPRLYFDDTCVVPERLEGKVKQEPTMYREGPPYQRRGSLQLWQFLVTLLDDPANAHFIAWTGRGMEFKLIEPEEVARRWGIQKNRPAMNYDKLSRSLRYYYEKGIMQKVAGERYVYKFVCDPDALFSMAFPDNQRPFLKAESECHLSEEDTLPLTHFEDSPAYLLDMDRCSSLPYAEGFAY
Outline: as §1

HSF1 = HSF1 (Homo sapiens, UniProt Q00613 1-529); conditions: protein: recombinant; tags: N-terminal GST; chain copies: 3; dsDNA, one strand shown
Chain of HSF1 (Q00613 whole entry): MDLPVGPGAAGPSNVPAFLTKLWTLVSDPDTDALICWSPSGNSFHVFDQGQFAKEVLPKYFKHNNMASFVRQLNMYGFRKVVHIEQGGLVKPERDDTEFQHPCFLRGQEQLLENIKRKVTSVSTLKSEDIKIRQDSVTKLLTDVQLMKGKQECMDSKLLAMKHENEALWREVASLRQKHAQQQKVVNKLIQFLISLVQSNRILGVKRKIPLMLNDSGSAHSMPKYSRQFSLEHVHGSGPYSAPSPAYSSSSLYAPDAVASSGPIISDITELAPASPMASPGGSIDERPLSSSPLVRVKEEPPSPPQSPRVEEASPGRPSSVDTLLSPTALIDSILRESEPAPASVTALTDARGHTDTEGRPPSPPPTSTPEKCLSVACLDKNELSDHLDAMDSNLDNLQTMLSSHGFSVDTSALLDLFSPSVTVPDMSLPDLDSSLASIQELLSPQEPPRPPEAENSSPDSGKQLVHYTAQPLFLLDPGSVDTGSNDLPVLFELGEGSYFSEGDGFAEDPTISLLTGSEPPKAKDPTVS
Outline: as §1

SPIC = molecular target: T8, SPIC (Homo sapiens, UniProt Q8N5J4 1-248); conditions: protein: recombinant; tags: N-terminal GST; dsDNA, one strand shown
T8 sequence: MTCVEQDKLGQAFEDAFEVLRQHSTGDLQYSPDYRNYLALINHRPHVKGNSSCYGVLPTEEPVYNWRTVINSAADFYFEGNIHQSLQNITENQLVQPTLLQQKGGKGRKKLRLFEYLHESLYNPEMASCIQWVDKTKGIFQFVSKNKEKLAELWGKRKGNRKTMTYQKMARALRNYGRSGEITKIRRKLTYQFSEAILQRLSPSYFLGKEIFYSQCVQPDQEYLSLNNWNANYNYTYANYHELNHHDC
Outline: as §1

ELF4 = ELF4 (Homo sapiens, UniProt Q99607 1-663); conditions: protein: recombinant; tags: N-terminal GST; dsDNA, one strand shown
Chain of ELF4 (Q99607 whole entry): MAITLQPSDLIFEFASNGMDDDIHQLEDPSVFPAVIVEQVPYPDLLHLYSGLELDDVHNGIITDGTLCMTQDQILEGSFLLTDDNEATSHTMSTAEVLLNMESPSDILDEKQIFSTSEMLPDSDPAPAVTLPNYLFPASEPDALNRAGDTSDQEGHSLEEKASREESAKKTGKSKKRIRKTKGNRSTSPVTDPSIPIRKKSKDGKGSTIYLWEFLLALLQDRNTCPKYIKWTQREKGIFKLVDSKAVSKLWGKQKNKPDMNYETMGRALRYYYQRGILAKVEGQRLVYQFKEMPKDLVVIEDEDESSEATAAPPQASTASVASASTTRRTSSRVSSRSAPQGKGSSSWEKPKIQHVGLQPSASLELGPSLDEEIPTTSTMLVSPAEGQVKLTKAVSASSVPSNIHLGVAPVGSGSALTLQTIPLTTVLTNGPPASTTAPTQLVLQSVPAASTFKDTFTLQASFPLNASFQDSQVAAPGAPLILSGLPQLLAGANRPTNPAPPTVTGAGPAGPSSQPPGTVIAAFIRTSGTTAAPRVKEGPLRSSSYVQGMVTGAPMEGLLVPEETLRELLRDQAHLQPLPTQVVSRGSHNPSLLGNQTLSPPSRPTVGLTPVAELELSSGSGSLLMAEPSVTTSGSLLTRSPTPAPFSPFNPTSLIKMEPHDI
Outline: as §1

ELK4 = molecular target: T9, ELK4 (Homo sapiens, UniProt P28324-2 1-405); conditions: protein: recombinant; tags: N-terminal GST; dsDNA, one strand shown
T9 sequence: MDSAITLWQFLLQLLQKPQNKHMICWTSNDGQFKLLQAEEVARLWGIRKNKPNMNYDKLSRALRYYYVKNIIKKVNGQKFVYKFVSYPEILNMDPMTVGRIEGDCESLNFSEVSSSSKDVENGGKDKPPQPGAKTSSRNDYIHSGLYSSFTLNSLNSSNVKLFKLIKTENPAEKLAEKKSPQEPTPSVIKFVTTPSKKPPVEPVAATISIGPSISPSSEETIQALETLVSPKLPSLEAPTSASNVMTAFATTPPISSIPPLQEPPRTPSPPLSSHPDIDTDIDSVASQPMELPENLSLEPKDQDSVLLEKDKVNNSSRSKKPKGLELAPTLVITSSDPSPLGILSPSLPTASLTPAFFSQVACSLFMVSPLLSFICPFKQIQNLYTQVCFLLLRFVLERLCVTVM
Outline: as §1

ETV2 = molecular target: T10, ETV2 (Homo sapiens, UniProt O00321 1-342); conditions: protein: recombinant; tags: N-terminal GST; dsDNA, one strand shown
T10 sequence: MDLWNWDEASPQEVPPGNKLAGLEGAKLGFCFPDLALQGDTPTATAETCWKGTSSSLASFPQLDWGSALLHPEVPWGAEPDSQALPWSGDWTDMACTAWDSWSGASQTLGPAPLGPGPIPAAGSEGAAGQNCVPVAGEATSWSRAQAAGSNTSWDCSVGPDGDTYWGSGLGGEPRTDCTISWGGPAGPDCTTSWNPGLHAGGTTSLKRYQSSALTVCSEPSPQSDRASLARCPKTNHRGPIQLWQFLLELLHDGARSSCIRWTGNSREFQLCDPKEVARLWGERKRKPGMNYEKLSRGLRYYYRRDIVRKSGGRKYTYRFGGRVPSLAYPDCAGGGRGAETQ
Outline: as §1

CRX = CRX (Homo sapiens, UniProt O43186 1-299); conditions: protein: recombinant; tags: N-terminal GST; dsDNA, one strand shown
Chain of CRX (O43186 whole entry): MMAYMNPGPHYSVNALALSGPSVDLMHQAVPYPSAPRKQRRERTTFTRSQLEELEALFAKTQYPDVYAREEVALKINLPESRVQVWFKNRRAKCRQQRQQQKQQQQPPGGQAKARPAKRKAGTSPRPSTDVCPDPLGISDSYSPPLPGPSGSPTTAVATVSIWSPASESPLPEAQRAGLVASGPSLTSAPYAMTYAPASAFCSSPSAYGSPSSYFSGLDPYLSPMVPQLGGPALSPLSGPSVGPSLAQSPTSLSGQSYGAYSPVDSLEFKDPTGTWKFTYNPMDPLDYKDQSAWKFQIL
Outline: as §1

ETV1 = ETV1 (Homo sapiens, UniProt P50549 1-477); conditions: protein: recombinant; tags: N-terminal GST; dsDNA, one strand shown
Chain of ETV1 (P50549 whole entry): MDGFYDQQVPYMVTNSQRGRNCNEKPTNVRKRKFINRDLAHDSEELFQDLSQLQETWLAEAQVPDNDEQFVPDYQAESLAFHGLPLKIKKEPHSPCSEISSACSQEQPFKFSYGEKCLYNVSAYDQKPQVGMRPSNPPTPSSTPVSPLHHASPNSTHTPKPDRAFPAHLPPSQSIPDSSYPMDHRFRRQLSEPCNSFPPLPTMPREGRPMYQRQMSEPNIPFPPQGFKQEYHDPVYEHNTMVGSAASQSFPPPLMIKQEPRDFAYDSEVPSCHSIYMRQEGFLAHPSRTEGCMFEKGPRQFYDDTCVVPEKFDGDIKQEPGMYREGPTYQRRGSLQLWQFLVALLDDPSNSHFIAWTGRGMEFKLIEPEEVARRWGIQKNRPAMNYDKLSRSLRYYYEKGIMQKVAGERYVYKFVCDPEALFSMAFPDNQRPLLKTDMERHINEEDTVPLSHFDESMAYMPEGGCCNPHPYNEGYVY
Outline: as §1

Sequence | binding signal (FLI1) | binding signal (ELK1) | binding signal (GABPA) | binding signal (ERG) | binding signal (ELF1) | binding signal (EHF) | binding signal (SPI1) | binding signal (SPIB) | binding signal (ELK3) | binding signal (FEV) | binding signal (ETV5) | binding signal (HSF1) | binding signal (SPIC) | binding signal (ELF4) | binding signal (ELK4) | binding signal (ETV2) | binding signal (CRX) | binding signal (ETV1)
ACTCCA | 1.15 fold enrichment (6-mer frequency, TF over GST control) | 1.24 fold enrichment (6-mer frequency, TF over GST control) | 1.29 fold enrichment (6-mer frequency, TF over GST control) | 1.26 fold enrichment (6-mer frequency, TF over GST control) | 1.21 fold enrichment (6-mer frequency, TF over GST control) | 1.17 fold enrichment (6-mer frequency, TF over GST control) | 1.23 fold enrichment (6-mer frequency, TF over GST control) | 1.16 fold enrichment (6-mer frequency, TF over GST control) | 1.17 fold enrichment (6-mer frequency, TF over GST control) | 1.21 fold enrichment (6-mer frequency, TF over GST control) | 1.24 fold enrichment (6-mer frequency, TF over GST control) | 1.14 fold enrichment (6-mer frequency, TF over GST control) | 1.18 fold enrichment (6-mer frequency, TF over GST control) | 1.23 fold enrichment (6-mer frequency, TF over GST control) | 1.05 fold enrichment (6-mer frequency, TF over GST control) | 1.15 fold enrichment (6-mer frequency, TF over GST control) | 1.06 fold enrichment (6-mer frequency, TF over GST control) | 1.22 fold enrichment (6-mer frequency, TF over GST control)
TCCACC | 1.22 fold enrichment (6-mer frequency, TF over GST control) | 1.18 fold enrichment (6-mer frequency, TF over GST control) | 1.21 fold enrichment (6-mer frequency, TF over GST control) | 1.19 fold enrichment (6-mer frequency, TF over GST control) | 1.2 fold enrichment (6-mer frequency, TF over GST control) | 1.28 fold enrichment (6-mer frequency, TF over GST control) | 1.19 fold enrichment (6-mer frequency, TF over GST control) | 1.3 fold enrichment (6-mer frequency, TF over GST control) | 1.18 fold enrichment (6-mer frequency, TF over GST control) | 1.3 fold enrichment (6-mer frequency, TF over GST control) | 1.16 fold enrichment (6-mer frequency, TF over GST control) | 1.13 fold enrichment (6-mer frequency, TF over GST control) | 1.03 fold enrichment (6-mer frequency, TF over GST control) | 1.19 fold enrichment (6-mer frequency, TF over GST control) | 1.19 fold enrichment (6-mer frequency, TF over GST control) | 1.27 fold enrichment (6-mer frequency, TF over GST control) | 1.04 fold enrichment (6-mer frequency, TF over GST control) | 1.13 fold enrichment (6-mer frequency, TF over GST control)
